Among the test systems are NCI-H23 lung; NCI-H226 lung; NCI-H322M lung; HOP-62 NSCLC; NCI-H460 lung; HOP-92 NSCLC; NCI-H522 lung; A549/ATCC NSCLC; 786-0 renal; COLO 205 colon; DU-145 prostate; K-562 leukemia; MALME-3M melanoma; MDA-MB-231 breast; RXF 393 renal; SF-268 CNS; SF-295 CNS; SF-539 CNS; UACC-257 melanoma; M14 melanoma.
Holding throughout (experiment): NCI-60 one-dose screen, 48 h (100 = growth as untreated, 0 = no growth, -100 = all killed)
Common to all, as to conditions: 10 µM unless noted

Structures are written as SMILES. This is part of a sample that, as a whole, favours compounds with a hit. Of some 83,000 tested, about 20% had one in any assay.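 The test compound was applied at a single concentration to cells in 96-well plates for 48 hours, and percent growth was recorded.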 Values without a mark were called inactive. The source made the active and inactive calls. Rule for the calls: active = growth percent below 10; inactive = the rest.

For the molecule `CS(=O)(=O)c1ccc(/C(=N/NC(N)=S)c2ccc(F)cc2)cc1`, the growth is 97.9% in the assay with NCI-H23 lung; 107% with NCI-H226 lung; 104% in the assay on NCI-H322M lung; 105% in the assay with HOP-62 NSCLC; 102% in the assay with NCI-H460 lung; 112% in the assay with HOP-92 NSCLC. Moreover, the growth with NCI-H522 lung was 99.6%; in the assay with A549/ATCC NSCLC it was 108%; with 786-0 renal it was 102%; with COLO 205 colon, 116%; with DU-145 prostate, 108%; in the assay with K-562 leukemia, 85.1%. Besides, the growth in the assay with MALME-3M melanoma is 104%; with MDA-MB-231 breast it was 107%; in the assay on RXF 393 renal it was 85.1%; in the assay with SF-268 CNS, 98.8%; in the assay on SF-295 CNS it was 106%; with SF-539 CNS, 102%. Besides, the growth with UACC-257 melanoma is 102%; in the assay on M14 melanoma, 104%.
As to `CN1CCN(CCCNC(=O)c2c3c(n4ccccc24)C(=O)c2ncccc2C3=O)CC1`, the growth in the assay on NCI-H23 lung is -24.3% (active); in the assay on NCI-H226 lung, 33.7%; in the assay with NCI-H322M lung, -23.9% (active); with HOP-62 NSCLC, 25.8%; in the assay with NCI-H460 lung, -60.1% (active); in the assay with HOP-92 NSCLC, 14.9%. Also, the growth in the assay on NCI-H522 lung was -43.4% (active); in the assay with A549/ATCC NSCLC, -25.5% (active); in the assay with 786-0 renal, 28.5%; with COLO 205 colon it was -73% (active); in the assay with DU-145 prostate, 17.8%; with K-562 leukemia, -1.31% (active). Further, the growth in the assay on MALME-3M melanoma was -91.2% (active); with MDA-MB-231 breast it was 0.342% (active); in the assay on RXF 393 renal, 21.1%; in the assay with SF-268 CNS, 9.37% (active); with SF-295 CNS, 28.4%; in the assay on SF-539 CNS, -4.38% (active). For the same molecule, the growth in the assay with UACC-257 melanoma is -55.8% (active); in the assay on M14 melanoma it was -53.9% (active).
Regarding `Cc1csc(Nc2nc(-c3cccc(Cl)c3)nc(C(Cl)(Cl)Cl)n2)n1`, the growth with NCI-H23 lung was 79%; in the assay with NCI-H226 lung it was 95.6%; in the assay on NCI-H322M lung, -23.1% (active); with HOP-62 NSCLC, 20.3%; with NCI-H460 lung, 9.9% (active); with HOP-92 NSCLC, 32.7%. The growth was 83.6% with NCI-H522 lung; 1.73% (active) with A549/ATCC NSCLC; 59.5% in the assay on 786-0 renal; -38.6% (active) in the assay with COLO 205 colon; -30.4% (active) in the assay with DU-145 prostate; 65.6% in the assay on K-562 leukemia. Further, the growth in the assay on MALME-3M melanoma was 102%; in the assay on MDA-MB-231 breast it was 9.88% (active); in the assay with RXF 393 renal, -2.8% (active); in the assay with SF-268 CNS, 65.8%; in the assay with SF-295 CNS, 34.1%; in the assay on SF-539 CNS, 34%. Besides, the values for the growth with UACC-257 melanoma and with M14 melanoma were 36.2% and 88.3%, respectively.
In the case of `[2H]C([2H])([2H])Oc1c(F)cccc1/C=C/C(=O)/C=C(O)/C=C/c1cccc(F)c1OC([2H])([2H])[2H]`, the growth in the assay with NCI-H23 lung was 86.1%; in the assay on NCI-H226 lung, 108%; with NCI-H322M lung, 102%; with HOP-62 NSCLC, 110%; in the assay on NCI-H460 lung, 99.1%; in the assay on HOP-92 NSCLC, 89.4%. For the same molecule, the growth in the assay with NCI-H522 lung is 87.4%; with A549/ATCC NSCLC, 90.9%; in the assay on 786-0 renal, 103%; in the assay on COLO 205 colon, 114%; in the assay with DU-145 prostate, 103%; in the assay on K-562 leukemia it was 107%. The growth in the assay with MALME-3M melanoma is 100%; with MDA-MB-231 breast it was 109%; with RXF 393 renal, 106%; with SF-268 CNS, 90.5%; in the assay on SF-295 CNS, 102%; with SF-539 CNS, 101%. For the same molecule, the growth is 82.7% in the assay with UACC-257 melanoma and 92.9% in the assay with M14 melanoma.
Consider `CC1=C(C(=O)OCc2ccccc2)C(c2ccc3c(c2)OCO3)n2c(nc3ccccc32)N1` (stereo not given), for which the growth in the assay on NCI-H23 lung is 49.3%; with NCI-H226 lung it was 58.2%; in the assay on NCI-H322M lung, 47%; with HOP-62 NSCLC it was 44.2%; in the assay with NCI-H460 lung it was 6.62% (active); with HOP-92 NSCLC, 78.5%. In addition, the growth was 26.3% in the assay with NCI-H522 lung; 47.1% with A549/ATCC NSCLC; 43.1% with 786-0 renal; 37.2% in the assay on COLO 205 colon; 53.5% in the assay with DU-145 prostate; 13.8% in the assay with K-562 leukemia. The growth in the assay on MALME-3M melanoma was 39.7%; in the assay with MDA-MB-231 breast it was 68.6%; in the assay on RXF 393 renal it was 53.2%; in the assay with SF-268 CNS, 59.6%; with SF-295 CNS, 20.4%; in the assay with SF-539 CNS, 9.94% (active). The growth is 60.4% with UACC-257 melanoma and 28.1% in the assay on M14 melanoma.
As to `COc1ccc(/C=C2/CCc3cc4ccc(OC)cc4[o+]c32)c(O)c1`, the growth was 72.7% in the assay on NCI-H23 lung; 81.5% with NCI-H226 lung; 84.6% in the assay with NCI-H322M lung; 95.9% with HOP-62 NSCLC; 25.3% in the assay on NCI-H460 lung; 56.1% in the assay on HOP-92 NSCLC. The growth is 77.5% in the assay with NCI-H522 lung; 94.9% in the assay on A549/ATCC NSCLC; -6.35% (active) in the assay with 786-0 renal; 84.1% with COLO 205 colon; 76.7% with DU-145 prostate; 39.1% with K-562 leukemia. Further, the growth in the assay with MALME-3M melanoma was 16.9%; in the assay with MDA-MB-231 breast, 36.7%; with RXF 393 renal, 71.4%; with SF-268 CNS it was 82.2%; in the assay on SF-295 CNS, 106%; in the assay with SF-539 CNS, 109%. Further, the growth in the assay with UACC-257 melanoma is 87.4%; with M14 melanoma, 26%.
On to `C=C(C)[C@@H]1CC[C@]2(C#N)CC[C@]3(C)[C@H](CC[C@@H]4[C@@]5(C)CCCNC(C)(C)[C@@H]5CC[C@]43C)[C@@H]12`, for which the growth with NCI-H23 lung was 82.7%; in the assay with NCI-H226 lung, 96.6%; in the assay on NCI-H322M lung, 88.7%; with HOP-62 NSCLC, 113%; with NCI-H460 lung, 11.1%; in the assay with HOP-92 NSCLC it was 51%. The growth with NCI-H522 lung is 91.5%; in the assay on A549/ATCC NSCLC it was 73.2%; in the assay with 786-0 renal, 84.5%; in the assay with COLO 205 colon, -67.8% (active); with DU-145 prostate, 65.5%; in the assay on K-562 leukemia, -26.2% (active). The growth was 81% in the assay on MALME-3M melanoma; 57.6% with MDA-MB-231 breast; 82.3% with RXF 393 renal; 87.1% in the assay with SF-268 CNS; 92.9% in the assay with SF-295 CNS; 84% in the assay with SF-539 CNS. Besides, the results for the growth in the assay with UACC-257 melanoma and with M14 melanoma were 70.8% and 64.4%, respectively.

These data come from PubChem BioAssay (NCI).
